The source of these data is PubChem BioAssay (Tox21).

Experiment [1] can be described thus: Nuclear factor erythroid 2-related factor 2/antioxidant responsive element (Nrf2/ARE) small molecule agonists: qHTS cell viability counter screen in human keratinocytes (AID 1919968; active = well fitted curve in the direction sought with a large enough effect in the repeat runs; an effect the other way counts as inactive or inconclusive; also: nearly all actives have a fitted effect of over 55% in size). In short, it runs like this:
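Cells of the KeratinoSens line were plated at 1,500 per well and left for 5 h before compound transfer from DMSO stocks. After a 23 h incubation (37 C, 5% CO2), CellTiter-Fluor was added. Signal was taken as fluorescence intensity 1 h later.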
(In general: qHTS replaces the single test concentration by a dilution series.)

Experiment [2] in a line: Nuclear factor erythroid 2-related factor 2/antioxidant responsive element (Nrf2/ARE) small molecule agonists: luciferase reporter gene qHTS assay in human keratinocytes (AID 1919969). Also: nearly all actives have a fitted effect of over 35% in size. Background: In a reporter assay the amount or activity of a reporter protein is the signal.
Experiment [3] concerns the target Gonadotropin-releasing hormone receptor (Homo sapiens) (UniProt P30968). The experiment is described as follows: Human gonadotropin-releasing hormone receptor (GnRHR) small molecule agonists, calcium flux assay in GnRHR-HEK293 cells (AID 1920063). Also: nearly all actives have a fitted effect of over 35% in size. A digest of the protocol: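 Compounds dissolved in DMSO are pin-transferred onto dye-loaded GnRHR-HEK293 cells, which were seeded 18 h before at 37 C/5% CO2. Calcium signal is read as fluorescence intensity at 1 s intervals for 3 min.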
(In general: Calcium flux is commonly read through the fluorescence of an indicator in the cells.)

The target in experiment [4] is KiSS-1 receptor (Homo sapiens) (UniProt Q969F8). The experiment is described as follows: Human kisspeptin (KISS1R) small molecule agonists, calcium flux assay in KISS1R-HEK293 cells (AID 1920064; active = well fitted curve in the direction sought with a large enough effect in the repeat runs; an effect the other way counts as inactive or inconclusive). In short, it runs like this: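 Cell line: HEK293, stable human KISS1R. Dye loading 1 h at 37 C after 18 h culture. Read: kinetic fluorescence, 480/540 nm, 3 min at 1 s intervals.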
KiSS-1 receptor (Homo sapiens), sequence (Q969F8 whole entry, looked up): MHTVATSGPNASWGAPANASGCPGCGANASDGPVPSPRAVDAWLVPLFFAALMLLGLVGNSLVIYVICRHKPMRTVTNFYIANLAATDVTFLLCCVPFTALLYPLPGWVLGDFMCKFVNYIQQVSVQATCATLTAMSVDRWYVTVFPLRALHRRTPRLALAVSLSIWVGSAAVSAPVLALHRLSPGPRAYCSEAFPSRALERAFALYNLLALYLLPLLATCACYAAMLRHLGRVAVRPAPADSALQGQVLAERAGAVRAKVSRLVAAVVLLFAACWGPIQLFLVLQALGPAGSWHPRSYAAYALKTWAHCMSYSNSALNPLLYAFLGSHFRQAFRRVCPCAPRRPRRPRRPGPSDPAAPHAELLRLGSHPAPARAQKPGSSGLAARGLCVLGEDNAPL

Experiment [5] can be described thus: G protein-coupled receptor (GPCR) small molecule agonists, calcium flux assay: HEK293 wild type cell line counter screen (AID 1920065). A digest of the protocol: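 Tox21 10K compounds, 15 concentrations each in triplicate, pin-transferred in DMSO onto dye-loaded cells; kinetic read at 480/540 nm for 3 min, 1 s intervals.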
Experiment [6] can be described thus: p53 small molecule agonists, cell-based qHTS assay with human liver microsomes (AID 1963577).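 Also: p53 response element beta-lactamase reporter cells with liver microsomes plus NADPH.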 In short, it runs like this:
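16 h, 37 C exposure of p53RE-bla cells to compounds with human liver microsomes and NADPH (0.5 mg/mL final each); detection via LiveBLAzer mixture, 2 h dark at room temperature.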

Experiment [7] in a line: p53 small molecule agonists, cell-based qHTS assay with rat liver microsomes (AID 1963578). A digest of the protocol: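 With rat liver microsomes and NADPH present (0.5 mg/mL final each), p53RE-bla cells are treated with compound for 16 h at 37 C. LiveBLAzer detection mixture is then applied for 2 h at room temperature in the dark.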
Experiment [8] in a line: p53 small molecule agonists, cell-based qHTS assay with human liver microsomes: qHTS cell viability counter screen (AID 1963579). Also: nearly all actives have a fitted effect of over 45% in size. A digest of the protocol:
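In this multiplexed counter screen, the reporter plates were subsequently treated with CellTiter-Glo so that cell viability, reflected by luminescence, could be recorded for p53RE-bla cells dosed 16 h with compounds under microsomal activation (HLM and NADPH).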

The nature of experiment [9]: p53 small molecule agonists, cell-based qHTS assay with rat liver microsomes: qHTS cell viability counter screen (AID 1963580). Also: nearly all actives have a fitted effect of over 45% in size. In short, it runs like this:
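Cytotoxicity counter screen: intracellular ATP read by CellTiter-Glo luminescence in the p53 reporter wells. HCT-116 p53RE-bla cells were treated for 16 h at 37 C alongside rat liver microsomes and NADPH, each 0.5 mg/mL final.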

A short description of experiment [10]: p53 small molecule agonists, cell-based qHTS assay: qHTS cell viability counter screen (AID 1963581). Also: nearly all actives have a fitted effect of over 45% in size. In short, it runs like this: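 ATP content measured by luminescence in HCT-116 p53RE-bla cells treated 16 h at 37 C, same wells as the reporter screen.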
A short description of experiment [11]: p53 small molecule agonists, cell-based qHTS assay (AID 1963582; active = well fitted activation curve with a large enough effect in the signal ratio in the repeat runs, not every such curve was filed as active; the % refers to the signal ratio). A digest of the protocol: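 16 h compound exposure (37 C) of p53 response element–bla cells, preceded by 5 h recovery at 37 C/5% CO2; read-out via LiveBLAzer B/G FRET substrate, 2 h RT, fluorescence intensity.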
The target in experiment [12] is 5-hydroxytryptamine receptor 2A (Homo sapiens) (UniProt P28223). The experiment is described as follows: 5-hydroxytryptamine receptor 2A (HTR2A) small molecule antagonists, cell-based qHTS assay (AID 1963586). Also: nearly all actives have a fitted effect of over 45% in size. In short, it runs like this: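 CHO cells stably expressing human HTR2A were plated for 18 h at 37 C, then loaded with calcium dye for 1 h. Compounds were preincubated 5 min at room temperature before DOI (4 nM solution) was added. Kinetic fluorescence was read for 3 min.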
5-hydroxytryptamine receptor 2A (Homo sapiens), sequence (P28223 whole entry, looked up): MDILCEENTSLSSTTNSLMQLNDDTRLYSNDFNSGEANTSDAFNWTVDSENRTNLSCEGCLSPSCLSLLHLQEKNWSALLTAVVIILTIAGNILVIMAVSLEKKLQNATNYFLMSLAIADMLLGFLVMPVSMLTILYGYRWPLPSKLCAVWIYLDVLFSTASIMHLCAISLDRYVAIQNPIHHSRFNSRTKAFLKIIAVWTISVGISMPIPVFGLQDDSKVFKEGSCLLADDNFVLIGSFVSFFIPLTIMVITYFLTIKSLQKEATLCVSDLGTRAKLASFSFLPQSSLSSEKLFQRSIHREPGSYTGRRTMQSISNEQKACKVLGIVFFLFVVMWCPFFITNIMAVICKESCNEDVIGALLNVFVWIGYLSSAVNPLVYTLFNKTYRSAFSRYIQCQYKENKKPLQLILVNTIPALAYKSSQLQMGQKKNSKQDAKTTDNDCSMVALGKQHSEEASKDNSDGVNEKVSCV

Experiment [13] has the same target. Put plainly: 5-hydroxytryptamine receptor 2A (HTR2A) small molecule agonists, cell-based qHTS assay (AID 1963587). Also: nearly all actives have a fitted effect of over 30% in size. A digest of the protocol:
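Kinetic calcium-flux fluorescence (2 min, 1 sec intervals) after compound addition in agonist mode. HTR2A-CHO cells were cultured 18 h, then dye-loaded 1 h at 37 C.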

Experiment [14] concerns the target Muscarinic acetylcholine receptor M1 (Homo sapiens) (UniProt P11229). The experiment is described as follows: Cholinergic receptor muscarinic 1 (CHRM1) small molecule antagonists, cell-based qHTS assay (AID 1963588). Also: nearly all actives have a fitted effect of over 40% in size. Also: potency is read from the fitted curve at half-maximal effect. In short, it runs like this:
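Compounds were tested at 15 concentrations in three independent runs. Dye-loaded CHRM1-CHO cells were exposed 5 min at room temperature before stimulation by acetylcholine added at 50nM. Intracellular calcium was read kinetically on FDSS for 3 min.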

Experiment [15] has the same target. Put plainly: Cholinergic receptor muscarinic 1 (CHRM1) small molecule agonists, cell-based qHTS assay (AID 1963589). Also: nearly all actives have a fitted effect of over 35% in size. In short, it runs like this: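 Homogeneous fluorescence calcium flux, agonist mode. Human M1-expressing CHO cells; compound dosed at 15 concentrations, three independent runs; signal sampled every 1 sec.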
Experiment [16] can be described thus: cAMP Responsive Elements (CRE) small molecule agonists, cell-based qHTS assay (AID 1963590). A digest of the protocol:
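HEK 293T cells stably bearing CRE-bla were plated at 2,000 cells per well and rested 18 h. Compounds, positive controls or DMSO were added for 3 h at 37 C. LiveBLAzer B/G substrate was then loaded for 2 h at room temperature.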

Experiment [17] in a line: cAMP Responsive Elements (CRE) small molecule antagonists, cell-based qHTS assay (AID 1963591; active = well fitted inhibition curve with a large enough effect in the signal ratio in the repeat runs, not every such curve was filed as active; the % refers to the signal ratio). In short, it runs like this: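 First, CRE-bla HEK293T cells settled 18 h at 37 C. Next, compound and 0.25 uM final NKH477 were applied for 3 h. Last, LiveBLAzer B/G substrate was loaded for 2 h at room temperature.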
Experiment [18] deals with Beta-2 adrenergic receptor (Homo sapiens) (UniProt P07550). Put plainly: Adrenergic beta2 receptor (ADRB2) small molecule antagonists, cell-based qHTS assay (AID 1963592). Also: series mostly up to about 92 µM; nearly all actives have a fitted effect of over 50% in size. A digest of the protocol: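 Assay format: CHO-ADRB2 cells, 18-20hr seeding at 37C/5% CO2, then compound plus 1nM isoproterenol agonist mix for 0.5hr RT. Homogeneous time-resolved fluorescence cAMP detection after 1hr, expressed as 665/615 nm ratio.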
Beta-2 adrenergic receptor (Homo sapiens), sequence (P07550 whole entry, looked up): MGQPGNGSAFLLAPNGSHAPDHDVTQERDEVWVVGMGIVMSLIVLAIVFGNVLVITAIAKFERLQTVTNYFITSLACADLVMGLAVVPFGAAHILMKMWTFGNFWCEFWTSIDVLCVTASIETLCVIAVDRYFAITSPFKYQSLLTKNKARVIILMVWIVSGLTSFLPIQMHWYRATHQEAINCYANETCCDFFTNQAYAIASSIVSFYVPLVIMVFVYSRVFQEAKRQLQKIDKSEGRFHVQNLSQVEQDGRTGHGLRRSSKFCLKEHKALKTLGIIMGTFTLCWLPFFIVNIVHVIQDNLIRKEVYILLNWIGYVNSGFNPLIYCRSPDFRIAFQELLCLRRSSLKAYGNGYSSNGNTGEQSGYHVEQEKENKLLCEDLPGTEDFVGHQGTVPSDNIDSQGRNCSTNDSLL

For experiment [19] the target is unchanged. Put plainly: Adrenergic beta2 receptor (ADRB2) small molecule agonists, cell-based qHTS assay (AID 1963593).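 Also: CHO cells stably overexpressing human ADRB2.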 A digest of the protocol: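 CHO cells stably over-expressing ADRB2 were plated overnight at 37C, then dosed with compounds plus a stimulation mix containing 100uM IBMX and 25uM Ro-20-1724 for 0.5hr at room temperature. cAMP was measured by HTRF competition, 1hr.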

The target in experiment [20] is D(2) dopamine receptor (Homo sapiens) (UniProt P14416). Put plainly: Dopamine D2 receptor (DRD2) small molecule agonists, cell-based qHTS assay (AID 1963594). Also: nearly all actives have a fitted effect of over 35% in size. A digest of the protocol: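 cAMP accumulation in DRD2-HEK293 cells measured by HTRF after 1 h detection; compounds added 10 min before NKH477 (200nM […]) forskolin-analogue stimulation, 30 min at room temperature, with Ro20-1724 present at 0.1 mM final.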
D(2) dopamine receptor (Homo sapiens), sequence (P14416 whole entry, looked up): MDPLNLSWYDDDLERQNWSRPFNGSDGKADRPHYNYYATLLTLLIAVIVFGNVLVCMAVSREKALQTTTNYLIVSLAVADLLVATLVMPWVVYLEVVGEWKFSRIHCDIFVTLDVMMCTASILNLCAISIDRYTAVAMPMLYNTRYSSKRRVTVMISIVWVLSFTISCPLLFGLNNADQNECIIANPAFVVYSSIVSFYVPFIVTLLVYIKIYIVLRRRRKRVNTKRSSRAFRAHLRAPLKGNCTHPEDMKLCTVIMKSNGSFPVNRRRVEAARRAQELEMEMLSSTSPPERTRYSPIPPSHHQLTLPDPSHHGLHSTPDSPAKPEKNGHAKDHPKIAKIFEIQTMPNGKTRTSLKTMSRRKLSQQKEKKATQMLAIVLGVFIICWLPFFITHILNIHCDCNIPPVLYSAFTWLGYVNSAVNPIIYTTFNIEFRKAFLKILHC

Structures are written as SMILES. Inconclusive results are not listed. A structure can be active in one record and inactive in another. Active and inactive are the calls of the source. Unless noted, calls follow the shape of the full dose curve.

Gonadotropin-releasing hormone receptor (Homo sapiens), sequence (P30968 whole entry, looked up): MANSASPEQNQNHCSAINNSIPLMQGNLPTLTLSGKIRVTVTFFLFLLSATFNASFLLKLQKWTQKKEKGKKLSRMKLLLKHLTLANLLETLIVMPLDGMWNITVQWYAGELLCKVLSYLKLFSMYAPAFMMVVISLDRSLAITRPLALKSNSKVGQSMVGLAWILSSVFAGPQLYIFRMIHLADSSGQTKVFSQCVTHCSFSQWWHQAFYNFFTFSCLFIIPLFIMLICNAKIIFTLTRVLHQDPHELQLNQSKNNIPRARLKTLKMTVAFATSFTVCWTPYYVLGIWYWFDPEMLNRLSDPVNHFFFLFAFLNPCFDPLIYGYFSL
Muscarinic acetylcholine receptor M1 (Homo sapiens), sequence (P11229 whole entry, looked up): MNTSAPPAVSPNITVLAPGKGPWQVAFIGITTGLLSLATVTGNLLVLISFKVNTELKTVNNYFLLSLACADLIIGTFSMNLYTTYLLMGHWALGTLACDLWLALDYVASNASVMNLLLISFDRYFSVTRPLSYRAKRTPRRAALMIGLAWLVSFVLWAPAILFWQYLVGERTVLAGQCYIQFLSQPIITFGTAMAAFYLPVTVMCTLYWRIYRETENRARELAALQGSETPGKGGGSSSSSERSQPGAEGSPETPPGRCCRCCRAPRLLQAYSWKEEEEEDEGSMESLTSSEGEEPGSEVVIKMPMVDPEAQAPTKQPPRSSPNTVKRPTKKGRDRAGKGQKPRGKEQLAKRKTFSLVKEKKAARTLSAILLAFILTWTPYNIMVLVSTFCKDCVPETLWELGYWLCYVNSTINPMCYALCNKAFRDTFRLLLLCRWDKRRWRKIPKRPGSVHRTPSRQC

Turning to `OCC#CCO`, the Potency result in experiment [1], in experiment [2], in experiment [3], in experiment [4], in [5] and in [6] was “inactive” in each case. In addition, the Potency entry in experiment [7], in [8], in experiment [9], in experiment [10], in experiment [11] and in experiment [12] was “inactive” in each case. In addition, the Potency result in experiment [13], in experiment [15], in experiment [16], in experiment [17], in [18] and in experiment [19] was “inactive” throughout. Besides, the Potency result in experiment [20] was “inactive”. For the same compound, the Potency in experiment [14] is 17 µM (active) and inactive.

Take `CCc1ccc(Br)cc1`: the Potency entry in experiment [1], in [2], in experiment [3], in [4], in [5] and in experiment [6] was “inactive” in each case. For the same compound, the Potency entry in experiment [7], in [8], in [9], in experiment [10], in experiment [11] and in [12] was “inactive” throughout. Moreover, the Potency result in experiment [13], in experiment [14], in experiment [15], in experiment [16], in experiment [17] and in experiment [18] was “inactive” in each case. The Potency entry in [19] and in experiment [20] was “inactive” each time.

Turning to `O=c1[nH][nH]c(=O)c2cc([N+](=O)[O-])ccc12`, the Potency entry in experiment [1], in experiment [2], in experiment [3], in experiment [4], in [5] and in experiment [6] was “inactive” throughout. The Potency result in experiment [7], in experiment [8], in experiment [9], in experiment [10], in experiment [11] and in [12] was “inactive” throughout. Also, the Potency entry in experiment [13], in experiment [14], in experiment [15], in experiment [16], in experiment [17] and in experiment [18] was “inactive” each time. The Potency result in experiment [19] and in [20] was “inactive” each time.

Regarding `CCCCCCOC(=O)C(C)CC` (stereo not given), the Potency entry in [1], in experiment [2], in experiment [3], in experiment [4], in experiment [5] and in experiment [6] was “inactive” each time. Also, the Potency result in experiment [7], in [8], in experiment [9], in [10], in experiment [11] and in [12] was “inactive” each time. Further, the Potency result in experiment [13], in experiment [14], in experiment [15], in experiment [16], in experiment [17] and in experiment [18] was “inactive” throughout. For the same compound, the Potency result in experiment [19] and in [20] was “inactive” throughout.

Consider `CCCCCCCCCCCCCCC(=O)NC(CO)CCCCCCCCCCCCCC` (stereo not given), for which the Potency result in experiment [1], in experiment [2], in experiment [3], in [4], in experiment [5] and in [6] was “inactive” each time. The Potency entry in experiment [7], in experiment [8], in experiment [9], in experiment [10], in experiment [11] and in experiment [12] was “inactive” each time. Also, the Potency result in experiment [13], in experiment [14], in experiment [15], in experiment [16], in experiment [17] and in experiment [18] was “inactive” in each case. The Potency entry in experiment [19] and in experiment [20] was “inactive” throughout.

Take `CC(C)CCCO`: the Potency entry in [1], in experiment [2], in [3], in experiment [4], in experiment [5] and in [6] was “inactive” in each case. In addition, the Potency result in experiment [7], in experiment [8], in experiment [9], in [10], in experiment [11] and in experiment [12] was “inactive” throughout. The Potency entry in [13], in [14], in experiment [15], in experiment [16], in experiment [17] and in experiment [18] was “inactive” in each case. In addition, the Potency entry in experiment [19] and in experiment [20] was “inactive” throughout.

For the compound `c1ccc(CSCc2ccccc2)cc1`, the Potency result in [1], in experiment [2], in experiment [3], in [4], in experiment [5] and in experiment [6] was “inactive” in each case. Besides, the Potency entry in experiment [7], in experiment [8], in [9], in experiment [10], in experiment [11] and in experiment [12] was “inactive” each time. In addition, the Potency entry in experiment [13], in [14], in experiment [15], in experiment [16], in [17] and in [18] was “inactive” each time. For the same compound, the Potency result in experiment [19] and in experiment [20] was “inactive” throughout.
